# Assay results reported in PubChem BioAssay AID1259415 (National Center for Advancing Translational Sciences (NCATS), 2018).
# In all, about 410,000 compounds went through this assay and about 18,000 (4.4%) were called active. About 7% were inconclusive and are not listed. This is one part of a sample in which actives are shown more often than they occur. Unmarked numbers belong to inactive results. Rule as the data show it: active = activity change below about -60%; inconclusive = no clear call, values can overlap the other calls; inactive = above about -39%.
# Experiment: qHTS Assay for inhibitors of the human cytomegalovirus (HCMV)
# Conditions: HFF cells, HCMV-luciferase reporter, 72 h; at 57.5 µM; hits give low values
# How it was run: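 Luciferase read-out from HCMV-luciferase-infected HFFs (MOI 1 PFU/cell) 72 h post infection at 37C; compounds added after 16 h cell attachment; activity normalized between buffer-only basal and Salinomycin (10uM) inhibitor controls.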
# % is scaled to controls: 0 for no effect and ±100 for the full control effect.
row,Compound,"activity change, negative = inhibition"
1,O=c1[nH]c(-c2ccccc2)cn1C1CCN(Cc2ccc(-c3nc4ccc(F)cc4nc3-c3ccccc3)cc2)CC1,54.8%
2,COC(=O)c1c(NC(=O)CCCOc2ccccc2)sc2c1CCC(C)C2 (stereo not given),5.16%
3,CCC(=O)Nc1ccccc1-c1nc2ccccc2n(CC(=O)Nc2ccc(C)c(C)c2)c1=O,4.84%
4,COc1ccccc1-c1ccc([C@@H]2C[C@H]3[C@H](CON3C)CN2S(=O)(=O)c2cc(Cl)cc(Cl)c2)cc1,8.41%
5,Cc1ccc(CNC(=O)c2c(O)nc3c(C)cccn3c2=O)cc1,5.82%
6,CCC1(CC)NC(=O)N(CC(=O)OCC(=O)NC(=O)c2ccccc2)C1=O,-39.9%
7,O=C(COc1ccc(Cl)cc1)N(Cc1ccco1)Cc1ccco1,-22.5%
8,CC1CC(C)CN(C(=O)CSc2ccsc2[N+](=O)[O-])C1 (stereo not given),-70.8% (active)
9,O=C(Cn1ncc2c3ccccc3n(Cc3ccccc3)c2c1=O)NC1CCCCCC1,12.7%
10,COc1cccc(C(c2c(O)cc(C)n(Cc3ccco3)c2=O)N2CCN(c3ccccc3)CC2)c1 (stereo not given),7.72%
11,CCCS(=O)(=O)c1c(Nc2ccccc2C)sc(C(=O)c2ccccc2)c1N,16.8%
12,CNC(=O)/C(=C\C=C\c1ccccc1)NC(=O)c1ccc([N+](=O)[O-])cc1,45.3%
13,Cc1[nH]c(N)nc(=S)c1CCCNc1ccccc1,-99.8% (active)
14,Cc1nn(C(C)C(=O)NCCc2ccccc2)c(=O)c2c1sc1ccccc12 (stereo not given),-39.3%
15,O=C(O)CN1c2cccc3cccc(c23)S1(=O)=O,24.9%
16,CSc1ncc(Cl)c(C(=O)Nc2ccc(S(=O)(=O)N3CCCC(C)C3)cc2)n1 (stereo not given),-86% (active)
17,CCS(=O)(=O)n1nc(-c2ccccc2)nc1SCc1ccccc1,138%
18,Cc1nnc(SCC(=O)Nc2cccc(N)c2)n1-c1ccccc1,5.74%
19,COc1ccc(C)cc1S(=O)(=O)N(CC(=O)Nc1cccc([N+](=O)[O-])c1)c1ccc(C)cc1,-7.9%
20,CCc1ccccc1NC(=O)CN(C)C(=O)c1cc(C2CC2)nn1-c1ccccc1,-18%
21,Cc1ccc(Cn2c(CNC(=O)Cc3cccc(C)c3)nc3cccnc32)cc1,-7.33%
22,COc1cc2[nH]c(=S)n(Cc3ccc(C)o3)c(=O)c2cc1OC,-9.57%
23,O=C(Nc1ccc(C(=O)OCc2cc(=O)n3nc(C4CC4)sc3n2)cc1)c1ccc(F)cc1,7.95%

row,Compound,"activity change, negative = inhibition"
1,CC(=O)Nc1ccc(C(=O)Nc2cccc(S(=O)(=O)NC3=NCCC3)c2)cc1,-22.7%
2,COC(=O)c1cc(NC(=O)c2sc3ccccc3c2Cl)cc(C(=O)OC)c1,5.87%
3,C=CCOC(=O)C1=C(C)NC(C)=C(C(=O)OCC=C)C1c1cccs1,-12.1%
4,CCCn1c(C(C)Nc2nc(-c3ccc(C)cc3)cs2)nc2cc(Cl)c(N3CCCCC3)cc21 (stereo not given),2.56%
5,COc1ccccc1NC(=O)c1cc(C2CC2)nc2c1c(C)nn2-c1ccc(C)cc1,16.5%
6,COCCNC(=O)c1cccc(-c2nc3c(NC4CCCCC4)nccc3[nH]2)c1,-4.46%
7,Cc1ccc2nc(COc3cccc(NC(=O)Nc4ccc(C)c(Cl)c4)c3)cc(=O)n2c1,26.6%
8,COCC(C)n1c(C)cc(C(=O)CSc2cc(C)c3ccccc3n2)c1C (stereo not given),-3.64%
9,CC(C)NC(=O)c1ccc(Sc2ccccc2)c([N+](=O)[O-])c1,-15.4%
10,O=S1(=O)CC(N2CCSCC2)CN1Cc1cn(Cc2cccc(Cl)c2)nn1 (stereo not given),-0.598%
11,CCCCC[C@H](C)N1C[C@@H](COCc2ccccc2)Oc2cc(N3CC[C@@H](N(C)C)C3)ccc2S1(=O)=O,-94.8% (active)
12,CCOc1cc(CNC(=O)c2sc3ncnc(N(C)C4CCCCC4)c3c2C)ccc1OC,-22.8%
13,Cc1ccc(OCCC(=O)Nc2ccc(S(=O)(=O)Nc3nccs3)cc2)cc1,-11.9%
14,COc1cccc(CNC(=O)CCc2nc(-c3ccc(C)cc3)no2)c1,9.74%
15,O=C(/C=C/c1ccccc1[N+](=O)[O-])OCC(=O)N1CCCC1,11.1%
16,COc1ccccc1NC(=O)c1sc2nc(C)c(C(=O)Nc3ccc(Cl)cc3)c(-c3ccc(Br)cc3)c2c1N,-104% (active)
17,CCc1nn(CCCC(=O)NCc2ccccc2OC)c(=O)c2cc3occc3n12,0.686%
18,O=c1oc(-c2ccco2)nc2sc3c(c12)CCCCC3,69%
19,O=C(CSc1nc(-c2cccc(F)c2)[nH]c1-c1ccccc1)Nc1ccc2c(c1)OCO2,-87.5% (active)
20,Cc1ccc(CN2CCC(CNC(=O)c3cnn(-c4ccccc4Cl)c3C3CCN(C(=O)OC(C)(C)C)CC3)CC2)cc1,-65.8% (active)
21,COc1ccc(-c2c3c(=O)n(C)c(=O)n(C)c3c3c(C)nc4ccccc4n23)cc1,6.41%
22,COCCNC(=O)CSc1nc(-c2ccccc2)[nH]c1-c1ccc(C)cc1,-25.2%
23,CC(=O)N1CCc2cc(Br)cc(S(=O)(=O)CCC(=O)NCCc3ccc(Cl)cc3)c21,-23.8%

row,Compound,"activity change, negative = inhibition"
1,Cc1nc2c(-c3ccc(F)cc3)c(C)nn2c(C)c1CCC(=O)NCc1ccco1,-13.3%
2,Cc1[nH]c2ccccc2c1[N+](=O)[O-],6.63%
3,CCOc1cc(-c2nnc(SCC(=O)NC3CCCCC3)nc2-c2ccc(OC)c(OCC)c2)ccc1OC,8.79%
4,CCS(=O)(=O)c1ccc2c(c1)N(S(=O)(=O)c1ccccc1)CC(C(=O)O)O2 (stereo not given),4.24%
5,O=C(N/C(=C\c1ccc([N+](=O)[O-])cc1)C(=O)N1CCCCC1)c1ccco1,-3.57%
6,COc1ccccc1CNC(=O)NCc1noc2ccc(C)cc12,-4.73%
7,Cc1cc2oc(=O)cc(CN(C)Cc3ccc(OC(F)F)cc3)c2cc1Cl,26.8%
8,O=[N+]([O-])c1ccc(C=Nc2ccc(Cl)cc2Cl)s1,-103% (active)
9,NC(=O)Nc1ccc(C(=O)OCC(=O)NC2CCCc3ccccc32)cc1 (stereo not given),-25.3%
10,O=C(COc1ccc(Br)cc1)OCC(=O)c1ccc[nH]1,42.3%
11,Cc1oc(C)c2c(=O)cc(-c3ccc4c(c3)OCO4)cc(OC(=O)c3ccc(Cl)cc3)c12,8.11%
12,CCOc1ccc(-c2cc3nc(C4CCN(C(=O)OC(C)(C)C)CC4)c(C(=O)Nc4ccc(C(=O)OC)cc4)cn3n2)cc1,24.4%
13,[O-][n+]1onc2c1CCc1[nH]c(-c3ccccc3)nc1-2,-99.3% (active)
14,COCCNC(=O)c1ccc2c(c1)N=C(C)c1cc(C)ccc1S2,-83.7% (active)
15,Cc1ccc(C)c(OCc2cc(C(=O)N3CCN(c4cnccn4)CC3)no2)c1,-30.5%
16,Cc1nnnn1/C(=C\c1ccccc1)C(=O)OCC(=O)N1CC2(C)CC1CC(C)(C)C2 (stereo not given),-85.3% (active)
17,Cc1ccc2oc(=O)c3cnn(CC(=O)NCc4ccccc4Cl)c3c2c1,-4.14%
18,CCCCC(=O)NC(c1ccc(OC)c(OC)c1)c1ccc2cccnc2c1O (stereo not given),-103% (active)
19,O=C(CSc1nc2ccccc2o1)N1CCN(c2ccc(Cl)cc2)CC1,-0.478%
20,COc1ccc(S(=O)(=O)N2CCN(C(=O)c3cccs3)CC2)cc1OC,1.26%
21,C=CCn1c(C)cc(C2=NNC(=NCC)SC2)c1C,-99.5% (active)
22,Cc1[nH]c(C)c(S(=O)(=O)N2CCN(c3cccc(C(F)(F)F)c3)CC2)c1C(=O)N1CCCCC1,-80.2% (active)
23,COc1ccc(CNC(=O)CNC(=O)c2sc3ccccc3c2Cl)cc1OC,-67.8% (active)

row,Compound,"activity change, negative = inhibition"
1,N#Cc1cccc(NC(=O)C2CCCN(C(=O)c3ccc(Cl)cc3)C2)c1 (stereo not given),-66% (active)
2,COc1ccc2c(c1)c(=O)c(S(=O)(=O)c1ccc(F)cc1)cn2CC(=O)Nc1ccc(C)cc1C,-7.71%
3,COc1ccc(C)cc1S(=O)(=O)Nc1cc2c3c(c1)CCC(=O)N3CCC2,0.474%
4,CC(Oc1ccc(Br)cc1)C(=O)NC1CCCCCC1 (stereo not given),25.7%
5,O=C(NCCCNC(=O)NC1CCCCC1)NC1CCCCC1,-14.1%
6,O=C(NCc1ccco1)/C(=C\c1cccc([N+](=O)[O-])c1)NC(=O)c1ccco1,-72% (active)
7,O=C1N=C(N2CCOCC2)CS1,-12.8%
8,COc1ccc(C(CNC(=O)c2cc(S(=O)(=O)Nc3cccc(C)c3)ccc2C)N2CCCC2)cc1 (stereo not given),-30.6%
9,COc1ccc(S[C@]2(c3nc(C)no3)CC(=O)N(C(=O)C3CC3)[C@@H]2c2ccc(OC)cc2)cc1,-16.8%
10,O=C(CSc1cn(CC(=O)N2CCOCC2)c2ccccc12)Nc1ccccc1,19.2%
11,Cc1ccc(-c2nnc3c4ccccc4c(C)nn23)cc1NC(=O)c1cccc(Br)c1,35.9%
12,CNc1ccc(-c2nc(-c3ccccc3C)no2)cc1[N+](=O)[O-],63.3%
13,Cc1ccc(C)c(Nc2nnc(-c3ccc(C)c(S(=O)(=O)N4CCCCC4)c3)c3ccccc23)c1,-66.1% (active)
14,COCCn1c(SCC(=O)c2cc(C)ccc2C)nc2cc(C(=O)NC3CCCC3)ccc2c1=O,-4.52%
15,O=C(NC1CCN(Cc2ccccc2)CC1)c1cc(Br)c(Br)[nH]1,-22.7%
16,O=C(/C(=C/c1cccc(Cl)c1)c1nc2ccccc2[nH]1)c1ccccc1,-99.6% (active)
17,COC(=O)c1ccc(COc2ccc(C#N)cc2)o1,-13.9%
18,O=C(NCc1ccccc1)C1CCN(S(=O)(=O)c2ccc3[nH]c(=O)ccc3c2)CC1,23%
19,CCn1c(-c2cccnc2Cl)nc2cc(C)c(C)cc21,-25.4%
20,O=C(Nc1cc(-c2nc3ccccc3o2)ccc1Cl)c1cc([N+](=O)[O-])ccc1N1CCOCC1,17.1%
21,CC(=O)Nc1cc(-c2cccc(CO)c2)cn2c(-c3cccc(C(F)(F)F)c3)cnc12,71.5%
